Data taken from article PMC4102417.

Each molecule was assayed on murine 3T3 fibroblasts (assay: primary screen, percent viability or growth; higher = less effect of the substance).
Description: Similarly, for measuring the cytotoxicity concentration (CC50) for 3T3 fibroblast cells, cultures were incubated with drugs for 72 hours and developed using Alamar Blue (Alamar Biosciences Inc, Sacramento, CA) as previously described.

| SMILES | Mammalian (3T3) cell % growth at 10 uM |
| --- | --- |
| COc1cc(O)c2c(=O)cc(-c3ccc(OC)c(-c4c(O)cc(O)c5c(=O)cc(-c6ccc([O-])cc6)oc45)c3)oc2c1.[K+] | 4.2% |
| CCN(CC)CCOc1ccc2c(c1)C(=O)c1cc(OCCN(CC)CC)ccc1-2 | 89% |
| COC(=O)C1=C(C)NC(C)=C(C(=O)OCCN(C)Cc2ccccc2)C1c1cccc([N+](=O)[O-])c1 (stereo not shown) | 99.8% |
| COc1cc2c(cc1OC)C1C(=O)c3ccc4c(c3OC1CO2)CC(C(C)C)O4 (stereo not shown) | 19.3% |
| CCCCCC(=O)O[C@]1(C(C)=O)CC[C@H]2[C@@H]3CCC4=CC(=O)CC[C@]4(C)[C@H]3CC[C@@]21C | 100% |
| O=c1[nH]c(=O)n([C@H]2C[C@H](O)[C@@H](CO)O2)cc1F | 86.2% |
| Nc1nc(N)c2nc(-c3ccccc3)c(N)nc2n1 | 72.7% |
| COc1ccc(-c2coc3cc(O)ccc3c2=O)c(O)c1O | 1.4% |
| COc1ccc(-c2cc(=O)c3ccccc3o2)cc1 | 100% |
| CCCCCCCCCCCCCC(=O)O[C@@H]1[C@@H](C)[C@@]2(O)[C@@H](C=C(CO)C[C@]3(O)C(=O)C(C)=C[C@@H]23)[C@@H]2C(C)(C)[C@]12OC(C)=O | 89.2% |
| COC(=O)C1(C)CCCC2(C)c3ccc(C(C)C)cc3C(=O)CC12 (stereo not shown) | 91.8% |
| CC(=O)Oc1ccc2c(c1)CCC1C2CCC2(C)C1CC(OC(C)=O)[C@@H]2OC(C)=O (stereo partly shown) | 60.7% |
| CC(=O)Oc1ccc(/C=C/c2cc(OC(C)=O)cc(OC(C)=O)c2)cc1 | 31.6% |
| Oc1ccc2c(c1)O[C@H](c1ccc(O)c(O)c1)[C@@H](O)C2 | 97.8% |
| CC(=O)OC1c2c(ccc3ccc(=O)oc23)OC(C)(C)C1OC(=O)CC(C)C (stereo not shown) | 81.2% |
| CC(C)COCC(CN(Cc1ccccc1)c1ccccc1)N1CCCC1.Cl (stereo not shown) | 89.6% |
| C[C@@H]1[C@H](O)[C@@H](C)/C=C/C=C/C=C/C=C/C=C/C=C/C=C/[C@H](O[C@@H]2O[C@H](C)[C@@H](O)[C@H](N)[C@@H]2O)C[C@@H]2O[C@](O)(C[C@@H](O)C[C@@H](O)[C@H](O)CC[C@@H](O)C[C@@H](O)CC(=O)O[C@H]1C)C[C@H](O)[C@H]2C(=O)O | 89.7% |

| SMILES | Mammalian (3T3) cell % growth at 10 uM |
| --- | --- |
| C=C1CC[C@@H]2C(CC2(C)C)C(=O)CC[C@H]1O (stereo partly shown) | 2.6% |
| CCCCC(CC)CNC(=N)NC(=N)NCCCCCCNC(=N)NC(=N)NCC(CC)CCCC.Cl.Cl (stereo not shown) | 12.3% |
| CC(=O)OC1CC2C(C)(C)C(=O)CCC2(C)C2CCC3(C)C(c4ccoc4)OC(=O)C4OC43C12C (stereo not shown) | 81.4% |
| Oc1ccc(Cl)c2cccnc12 | 49.7% |
| CC1(C)C(=O)C=CC2(C)C1CC(O)C1(C)C2CCC2(C)C(c3ccoc3)OC(=O)C3OC321 (stereo not shown) | 76% |
| Oc1ccc2c(c1)OC[C@]1(O)Cc3cc(O)c(O)cc3[C@H]21 | 3.6% |
| CNC1CCC(c2ccc(Cl)c(Cl)c2)c2ccccc21.Cl (stereo not shown) | 100% |
| CN(C)CCC=C1c2ccccc2CCc2ccccc21 | 100% |
| N[C@H](C(=O)O)[C@@H]1CC(Cl)=NO1 | 48.2% |
| CC(=O)OC1CC2C(C)(C)C(O)CCC2(C)C2CCC3(C)C(c4ccoc4)OC(=O)C4OC43C12C (stereo not shown) | 76.3% |
| CC(=O)[C@H]1CC[C@H]2[C@@H]3CC[C@H]4C[C@@H](O)CC[C@]4(C)[C@H]3CC[C@]12C | 100% |
| CSc1ccc2c(c1)C(N1CCN(C)CC1)Cc1ccccc1S2.O=C(O)/C=C\C(=O)O (stereo not shown) | 69.6% |
| CC(C1OC(C)(C)C(O)C1O)C1CCC2(C)C3=CCC4C(C)(C)C(=O)CCC4(C)C3CCC12C (stereo not shown) | 92.7% |
| COc1cccc(O)c1O | 1.2% |
| CC(C)CCCC(C)C1CCC2C3CC(=O)C4CC(O)CCC4(C)C3CCC12C (stereo not shown) | 100% |
| COC(=O)CC1C(C)(C)C(OC(C)=O)C2C(OC(C)=O)C34OC2(O)C1(C)C3CCC1(C)C4=CC(=O)OC1c1ccoc1 (stereo not shown) | 89.7% |
| O=c1[nH]c2ccccc2n1C1CCN(CCCC(c2ccc(F)cc2)c2ccc(F)cc2)CC1 | 8.1% |
